From PubChem BioAssay come the findings set out here.

The source made the active and inactive calls. Unless noted, the rule behind the calls is not given here.

The nature of assay [1]: resazurin metabolic signal in HepG2 cells – cell-based, resazurin fluorescence, 24 h, PK04 Diversity Set, profiling panel (AID 1172). Note: test concentration not given here. To be noted: HepG2 viability, higher = more signal.
Assay [2] in a line: budding yeast growth changes without added modifier – OD600, strain BY4716, 24 h, basal condition, primary screen (AID 1173). To be noted: S. cerevisiae BY4716 growth, OD600, 24 h; higher = more signal, called active from +8 up or from −8 down.
The nature of assay [3]: viability profiling in MM1S myeloma cells – cell-based, resazurin fluorescence, basal, 24 h, PK04 Diversity Set, profiling panel (AID 1174).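 Note: MM1S multiple myeloma cell line; test concentration not given here.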 The settings on record: higher = more signal, called active from +8 up or from −8 down. On the technique in general: Alamar Blue is a resazurin reagent that responds to reducing activity.
The target in assay [4] is Dihydroorotate dehydrogenase (quinone), mitochondrial (Plasmodium falciparum (isolate 3D7)) (UniProt Q08210). Briefly: inhibition of P. falciparum DHODH – biochemical, C-terminal His tag, absorbance 600 nm, primary screen (AID 1175).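 Note: recombinant parasite enzyme with a five histidine tag at its C terminus; test concentration not given here.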 The settings on record: PfDHODH enzyme, DCIP absorbance 600 nm; higher = more signal, called active from +8 up or from −8 down.
The nature of assay [5]: inhibition of PAO1 biofilm formation – strain PAO1, LB-PBS medium, absorbance 600 nm, primary screen (AID 1176). Note: test concentration not given here. The settings on record: P. aeruginosa PAO1 growth/biofilm, A600, 12 h; higher = more signal.
Assay [6] can be described thus: growth modulation of vineyard yeast isolate – strain RM11-1a, OD600, basal, 24 h, primary screen (AID 1177).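 Note: cultures grown under basal conditions with no added stressor; test concentration not given here.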 To be noted: S. cerevisiae RM11-1a growth, OD600, 24 h; higher = more signal, called active from +8 up or from −8 down.
The nature of assay [7]: growth of efflux-deficient E. coli DRC39 – strain DRC39, OD650, 24 h, E. coli filamentation inducers, primary screen (AID 1178).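 Note: growth measured as culture turbidity by optical density at 650 nm; test concentration not given here.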 The settings on record: E. coli DRC39 acrAB, higher = more signal, called active from +8 up or from −8 down.
Assay [8] can be described thus: growth of efflux-deficient E. coli DRC39 – strain DRC39, OD650, 48 h, E. coli filamentation inducers, primary screen (AID 1179).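 Note: screen aims at cell division blockers that make cells filament.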 The settings on record: E. coli DRC39 delta-acrAB growth, higher = more signal, called active from +8 up or from −8 down.
Assay [9] can be described thus: viability profiling in RPMI8226 myeloma cells – cell-based, resazurin fluorescence, basal, 24 h, PK04 Diversity Set, profiling panel (AID 1180).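 Note: RPMI8826 multiple myeloma cell line at 5000 cells per well; test concentration not given here.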 To be noted: higher = more signal.
For assay [10], the target named is E3 ubiquitin-protein ligase XIAP (Homo sapiens) (UniProt P98170). Kind of assay: small molecules binding XIAP protein – biophysical, small-molecule microarray, fluorescence 635 nm, primary screen (AID 1181).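 Note: score merges 667 nm emission and signal to noise over triplicate slides.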 To be noted: higher = more signal.
Chain of E3 ubiquitin-protein ligase XIAP (Homo sapiens) (P98170 whole entry, looked up): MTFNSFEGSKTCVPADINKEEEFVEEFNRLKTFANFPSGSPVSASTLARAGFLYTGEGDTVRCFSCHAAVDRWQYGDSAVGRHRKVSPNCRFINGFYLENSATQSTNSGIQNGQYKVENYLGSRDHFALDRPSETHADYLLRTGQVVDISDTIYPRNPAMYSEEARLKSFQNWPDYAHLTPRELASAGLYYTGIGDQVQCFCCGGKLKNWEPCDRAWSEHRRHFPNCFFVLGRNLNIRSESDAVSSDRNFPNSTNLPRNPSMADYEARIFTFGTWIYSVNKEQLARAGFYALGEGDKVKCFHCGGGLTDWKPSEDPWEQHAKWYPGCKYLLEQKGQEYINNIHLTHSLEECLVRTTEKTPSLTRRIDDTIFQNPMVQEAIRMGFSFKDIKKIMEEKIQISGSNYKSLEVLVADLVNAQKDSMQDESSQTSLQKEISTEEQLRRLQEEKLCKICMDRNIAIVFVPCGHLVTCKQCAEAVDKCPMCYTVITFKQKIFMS

Chain of Dihydroorotate dehydrogenase (quinone), mitochondrial (Plasmodium falciparum (isolate 3D7)) (Q08210 whole entry, looked up): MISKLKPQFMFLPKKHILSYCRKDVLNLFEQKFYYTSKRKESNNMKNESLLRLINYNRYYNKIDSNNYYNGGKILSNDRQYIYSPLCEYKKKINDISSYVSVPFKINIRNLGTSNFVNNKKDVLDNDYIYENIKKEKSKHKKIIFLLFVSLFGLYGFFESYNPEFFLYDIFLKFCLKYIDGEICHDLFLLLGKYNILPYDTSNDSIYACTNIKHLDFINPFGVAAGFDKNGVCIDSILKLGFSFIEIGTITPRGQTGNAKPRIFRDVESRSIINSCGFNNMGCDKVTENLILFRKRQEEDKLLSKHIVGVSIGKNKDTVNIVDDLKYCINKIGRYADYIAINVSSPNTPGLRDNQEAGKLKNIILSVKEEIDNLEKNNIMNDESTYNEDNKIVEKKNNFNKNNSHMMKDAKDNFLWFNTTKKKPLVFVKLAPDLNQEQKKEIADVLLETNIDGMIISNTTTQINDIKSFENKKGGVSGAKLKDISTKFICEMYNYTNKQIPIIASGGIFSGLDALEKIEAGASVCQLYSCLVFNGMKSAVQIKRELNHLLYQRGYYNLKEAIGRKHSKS

For `C=CC[C@@H]1C=C[C@H](ON=C[C@@H](C)[C@H](OCc2ccccc2)C(C)C)[C@@H](CO)O1`, the z-score in assay [1] is 0.0253; in assay [2] it was -5.6 (inactive); in assay [3] it was -0.865 (inactive); in [5], 0.241 (inactive); in assay [6] it was -0.62 (inactive); in [7], -0.295 (inactive). In addition, the z-score in [8] is -0.238 (inactive); in assay [9], -0.183. Also, the composite z-score was -0.408 (inactive) in assay [4] and -0.138 in [10].
Turning to `CCOC(=O)CCN1C(=O)[C@H]2[C@H]3[C@H](O)[C@H](O)CC(=NOCC(C)C)[C@H]3CC[C@H]2C1=O`, the z-score was -0.823 in assay [1]; 0.265 (inactive) in assay [2]; -0.662 (inactive) in assay [3]; 0.246 (inactive) in [5]; 0.628 (inactive) in [6]; 0.692 (inactive) in [7]. The figures for the z-score in [8] and in assay [9] were 0.686 (inactive) and -0.876, respectively. For the same compound, the composite z-score was -1.19 (inactive) in assay [4] and -0.22 in assay [10].
Consider `CC(=O)OC[C@H]1O[C@H](CCON=C2[C@H]3CCn4c(=O)n(-c5ccccc5)c(=O)n4[C@H]3[C@H](O)[C@@H]3O[C@H]23)C=C[C@@H]1OC(C)=O`, for which the z-score in assay [1] was -0.609; in assay [2], 0.0957 (inactive); in assay [3] it was -3.19 (inactive); in assay [5], -0.95 (inactive); in assay [6], 0.393 (inactive); in [7], 0.785 (inactive). Moreover, the z-score in assay [8] is 1.17 (inactive); in [9], -0.759. For the same compound, the composite z-score in [4] was 0.33 (inactive); in [10] it was -0.148.
As to `CC(=O)O[C@H]1C2=CO[C@H](C)[C@H]3[C@H]4C5=C([C@H](O)[C@H]6O[C@H]6C5=O)[C@H](OC4C)[C@@]23C(=O)[C@@H]2O[C@@H]21` (stereo not given in full), the z-score is -1.75 in [1]; 0.0895 (inactive) in [2]; -4.88 (inactive) in assay [3]; 1.09 (inactive) in assay [5]; -0.464 (inactive) in assay [6]; -0.262 (inactive) in [7]. Moreover, the z-score is -0.267 (inactive) in [8] and -3.5 in assay [9]. Further, the composite z-score is -0.219 (inactive) in [4] and -0.266 in [10].
With `CCOC(=O)[C@H](Cc1ccccc1)NC(=O)CCC1CC(OC(=O)NCc2ccc3c(c2)OCO3)CC2(CCCC(COC(=O)NCCc3ccccc3OC)O2)O1` (stereo not given in full), the z-score in [1] was -0.23; in assay [2], 0.911 (inactive); in [3] it was -0.32 (inactive); in [5] it was 0.426 (inactive); in assay [6], 0.824 (inactive); in [7], -0.0754 (inactive). Moreover, the z-score was -0.731 (inactive) in [8] and 0.0481 in assay [9]. Further, the composite z-score in assay [4] is 0.0964 (inactive); in assay [10], -0.024.
As for `COC(=O)[C@@H]1CC[C@H](C)[C@@H](c2ccc(C)cc2)N1C(=O)c1ccc(C=NO[C@H](C)c2cn([C@H](CO)Cc3ccccc3)nn2)cc1`, the z-score in assay [1] was -1.32; in [2] it was 0.0789 (inactive); in assay [3], 0.534 (inactive); in [5] it was -0.598 (inactive); in assay [6], 0.59 (inactive); in assay [7] it was -1.28 (inactive). The z-score in [8] is -1.03 (inactive); in assay [9], 0.641. Besides, the composite z-score in assay [4] is 0.271 (inactive); in assay [10], -0.102.
Turning to `CC(C)C[C@H](NC(=O)CCC1CC(OC(=O)NCc2cccc3ccccc23)CC2(CCCC(COC(=O)NCc3ccccc3)O2)O1)C(=O)NCC(c1ccccc1)c1ccccc1` (stereo not given in full), the z-score in assay [1] was 0.1; in [2] it was -0.245 (inactive); in [3] it was 0.284 (inactive); in [5] it was 0.851 (inactive); in assay [6], -0.0457 (inactive); in [7] it was 0.64 (inactive). Further, the z-score in assay [8] is 0.628 (inactive); in assay [9], 0.731. Moreover, the composite z-score in [4] was -0.79 (inactive); in assay [10] it was -0.242.
`COc1cc(O)c(C(=O)C=Cc2ccc3c(c2)OCO3)c(OC)c1`: the z-score in [1] is 0.0215; in assay [2] it was 1.12 (inactive); in assay [3], -0.307 (inactive); in assay [5], 1.2 (inactive); in [6], 2.31 (inactive); in assay [7] it was -0.45 (inactive). The z-score was -1.04 (inactive) in assay [8] and -0.144 in [9]. The composite z-score in [4] is 1.06 (inactive); in assay [10], 0.215.
As for `CCCCC#C[C@@H]1C=C[C@H](OC(C)=O)[C@@H](COC(C)=O)O1`, the z-score was 0.693 in assay [1]; -1.44 (inactive) in [2]; -3.24 (inactive) in [3]; 0.909 (inactive) in [5]; -0.667 (inactive) in [6]; -0.233 (inactive) in assay [7]. The z-score in assay [8] is -0.248 (inactive); in [9], -1.82. For the same compound, the composite z-score in assay [4] was -0.216 (inactive); in assay [10] it was 0.474.
In the case of `CC(C)CON=C1C[C@@H](O)[C@@H](O)[C@@H]2[C@@H]3C(=O)N(c4cccc(Oc5ccccc5)c4)C(=O)[C@@H]3CC[C@@H]12`, the z-score in [1] was -0.271; in [2], -1.81 (inactive); in [3], -1.5 (inactive); in assay [5], 0.659 (inactive); in [6], -1.86 (inactive); in [7], -0.321 (inactive). Moreover, the z-score was -0.791 (inactive) in [8] and -0.0778 in assay [9]. Further, the composite z-score is -1.71 (inactive) in [4] and 0.125 in [10].
In the case of `COCOc1ccc(Br)cc1C(=O)[C@@H]1O[C@H]1c1cccc(OC)c1`, the z-score was -0.0514 in [1]; -8.36 (active) in assay [2]; -1.86 (inactive) in assay [3]; -0.257 (inactive) in [5]; 0.45 (inactive) in [6]; 0.534 (inactive) in [7]. The z-score in [8] was 0.35 (inactive); in [9], -0.516. Moreover, the composite z-score was 0.0095 (inactive) in assay [4] and 0.184 in [10].
On to `CCOC(=O)[C@H](CC(C)C)NC(=O)CCC1CC(OC(=O)NCc2ccc3c(c2)OCO3)CC2(CCCC(COC(=O)NCCCN3CCCC3=O)O2)O1` (stereo not given in full), for which the z-score in assay [1] was 0.217; in [2], -1.17 (inactive); in assay [3], 0.595 (inactive); in assay [5], 0.38 (inactive); in assay [6], 0.564 (inactive); in [7], 0.877 (inactive). In addition, the values for the z-score in [8] and in assay [9] were 0.0512 (inactive) and 1.24, respectively. Also, the composite z-score in assay [4] was -1.42 (inactive); in assay [10], -0.145.
